Compound activity: PubChem, National Center for Advancing Translational Sciences (NCATS)
Integrin act MD: qHTS for Activators of Integrin-Mediated Alleviation for Muscular Dystrophy | Potency, µM (top dose mostly 38.3 µM), inactives show top-dose activation, most hits filed as activators | hit rate 0.064% among 350,000 | alpha7betagal myoblasts, beta-gal FDG fluorescence, 48 h | AID 624291, 2012;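 note: potency is the fitted concentration of half-maximal effect; 100% = response of the positive control SU9516; nearly all actives have a fitted effect of over 60% in size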
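alpha7betagal+/- myoblasts (passage 13, 250/well) treated 48 h at 37C with compounds at 1:260 dilution of DMSO stock. Lysed, then beta-galactosidase activity read as FDG fluorescence (ex 480/em 540) after 30 min, with pre-read for autofluorescence.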
B2AR arrestin: qHTS assay of beta-arrestin-biased ligands of beta2-adrenergic receptor; Beta-2 adrenergic receptor (Homo sapiens), P07550; beta-arrestin recruitment to beta2AR, cell-based reporter; Potency, µM (highest dose often 46.1 µM), for inactives: at the top dose activation, actives largely listed as activators; hit rate 0.02% among 330,000; AID 492947, 2010;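 note: potency is the fitted concentration of half-maximal effect; 0% = DMSO controls and full agonism = EC100 isoproterenol or metaproterenol; nearly all actives have a fitted effect of over 65% in size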
D3 ag: qHTS of D3 Dopamine Receptor Agonist: qHTS; D(3) dopamine receptor (Homo sapiens), P35462; D3R DiscoveRx beta-arrestin cells, luminescence, 90 min; max activation, %; hit rate 0.58% among 410,000; AID 652048, 2013; in the data active = max activation above about 30%; note: 0% is about no effect
Target sequence (P35462 whole entry, looked up): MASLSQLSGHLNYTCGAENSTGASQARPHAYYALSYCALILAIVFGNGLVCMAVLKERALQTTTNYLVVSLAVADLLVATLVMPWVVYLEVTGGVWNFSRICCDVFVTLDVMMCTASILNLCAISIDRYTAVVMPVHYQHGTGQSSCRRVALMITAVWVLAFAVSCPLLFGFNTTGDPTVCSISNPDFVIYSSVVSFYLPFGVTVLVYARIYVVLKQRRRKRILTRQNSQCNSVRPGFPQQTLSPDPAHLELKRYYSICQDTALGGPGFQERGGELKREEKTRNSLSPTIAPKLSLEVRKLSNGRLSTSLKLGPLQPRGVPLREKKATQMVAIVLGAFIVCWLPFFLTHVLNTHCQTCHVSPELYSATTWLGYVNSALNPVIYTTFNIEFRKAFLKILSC
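Cells at 1500/well, incubated overnight, then treated with pinned compounds (dopamine as control) for 90 min at 37 degrees C. DiscoveRx reagent added for 30 - 60 minutes at room temperature; luminescence read.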
mIDH1 inhibitor: qHTS for Inhibitors of mutant isocitrate dehydrogenase 1 (IDH1): qHTS; IDH1-R132H enzyme, NADPH consumption, diaphorase/resazurin fluorescence; Potency, µM (doses to about 76.6 µM), without a hit: at the highest dose activity change, negative = inhibition, hits mostly inhibitors; Isocitrate dehydrogenase [NADP] cytoplasmic (Homo sapiens), O75874; hit rate 0.093% among 390,000; note: potency is the fitted concentration of half-maximal effect; % is set by controls: 0 for no effect and ±100 for the full control effect; nearly all actives have a fitted effect of over 65% in size
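IDH1-R132H (0.5 ug/mL) preincubated 30 min with compound, then NADPH (0.016 mM) and alpha-KG (2 mM) added; 80 min at RT, pH 7.5. Remaining NADPH coupled via diaphorase/resazurin to fluorescence (540/590 nm); concentration-response curves normalized to no-enzyme control.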
DRD3 antagonist: qHTS of D3 Dopamine Receptor Antagonist: qHTS | D(3) dopamine receptor (Homo sapiens), P35462 | D3R cells, DiscoveRx beta-arrestin luminescence, antagonist mode; hits give low values | max response, negative = inhibition, % | hit rate 2.5% among 360,000 | AID 652054, 2013; in the data active = max response below about -50%; inconclusive = no clear call, values can overlap the other calls; note: % is set by controls: 0 for no effect and ±100 for the full control effect
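Cells expressing the human receptor were seeded at 1500 cells/well, incubated overnight at 37 degrees C in 5% CO2, then exposed to library compounds with dopamine controls for 90 minutes at 37 degrees C before luminescent detection.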
* = called active by the depositor. A selection: hits, their analogues and other compounds. The true share with any hit is near 2.9%. Unless noted, calls come from the whole dose curve; as a rule, active = well fitted curve in the direction sought with a large enough effect; inconclusive = small, poorly fitted or top-dose-only effect, or another doubt; inactive = no such curve, though single readings can be large; an effect the other way counts as inactive or inconclusive.

For N#Cc1cccc(OCCCN2CCC(C(O)(c3ccccc3)c3ccccc3)CC2)c1 the results were D3 ag -11.0 and DRD3 antagonist -86.1*.
Screening CCOC(=O)c1c(NC(=O)CN2CCOCC2)sc2c1CCCC2=O returned Integrin act MD 0.7%, B2AR arrestin -0.8%, D3 ag 3.0, mIDH1 inhibitor -5.4% and DRD3 antagonist 19.6.
For CCc1ccc2ncc3c(-c4ccc(F)cc4)nn(CC(=O)NCc4ccccc4)c3c2c1 the results were D3 ag -9.4 and mIDH1 inhibitor -11.9%.
For Cc1ccc(C)c(OCC(=O)NNC(=O)CCN2CCN(c3ccccc3)CC2)c1 the results were Integrin act MD -22.7%, B2AR arrestin -0.1%, D3 ag -5.8, mIDH1 inhibitor -0.1% and DRD3 antagonist -71.4*.
COc1ccc(-c2nsc(NC(=O)c3oc4cc(C)c(C)cc4c3C)n2)cc1 was read as D3 ag -7.7 and mIDH1 inhibitor 20.4%.
`C=CCCC1CN(CCCC)S(=O)(=O)c2c(F)cccc2O1` (configuration not stated) gave Integrin act MD 10.5%, D3 ag 35.3*, mIDH1 inhibitor 3.3% and DRD3 antagonist 22.7.
`CSc1nn(CC(=O)Nc2cc(C)ccc2C)c(N)c1S(=O)(=O)c1ccccc1` gave D3 ag -5.0 and mIDH1 inhibitor 9.0%.
Screening COc1ccc(Br)cc1/C=C/C(=O)Nc1ccc(C)cc1 returned Integrin act MD -5.5%, B2AR arrestin -1.6%, D3 ag -31.8, mIDH1 inhibitor 5.6% and DRD3 antagonist -75.2*.
COc1ccccc1N(CC(N)=O)S(=O)(=O)c1ccc(C)cc1 was read as Integrin act MD 21.8%, B2AR arrestin -0.2%, D3 ag 9.4, mIDH1 inhibitor 0.0% and DRD3 antagonist -76.5*.
Screening CCOC(=O)N1CCN(S(=O)(=O)c2ccc3[nH]c(=O)oc3c2)CC1 returned Integrin act MD 10.2%, B2AR arrestin 0.4%, D3 ag 34.0*, mIDH1 inhibitor -3.6% and DRD3 antagonist -6.0.
O=C(Cc1cccs1)N1CCN(S(=O)(=O)c2cc(Cl)ccc2Cl)CC1 was read as Integrin act MD 14.8%, B2AR arrestin -0.6%, D3 ag -1.5, mIDH1 inhibitor 0.2% and DRD3 antagonist -1.8.
For COc1ccc(OC)c(NC2=NC3(CCCCC3)N=C(N)N2)c1 the results were Integrin act MD 0.0%, B2AR arrestin 0.1%, D3 ag 0.2, mIDH1 inhibitor 3.7% and DRD3 antagonist -55.2*.
Screening O=C1Nc2c(Cl)cccc2C1=O returned D3 ag -10.1 and DRD3 antagonist inconclusive.
O=C(NCCN1CCN(c2ccccc2)CC1)c1cccc(Cl)c1 was read as Integrin act MD 5.7%, B2AR arrestin 0.0%, D3 ag 24.4, mIDH1 inhibitor 2.7% and DRD3 antagonist -56.4*.
`CC(C)N(C(=O)CSc1cn(CC(=O)N2CCCCCC2)c2ccccc12)C(C)C` gave D3 ag -1.1 and mIDH1 inhibitor -12.4%.
For COc1ccccc1N1CCN(CCCN2CC(=O)N3CCCCC3C2=O)CC1 (configuration not stated) the results were Integrin act MD 7.1%, D3 ag -16.8, mIDH1 inhibitor 0.0% and DRD3 antagonist -52.7*.
For CCCCN(CCCNC(=O)c1ccc(CS(=O)(=O)c2c(Cl)cccc2Cl)o1)Cc1ccccc1 the results were Integrin act MD -43.6%, B2AR arrestin -0.4%, D3 ag -13.2, mIDH1 inhibitor -6.6% and DRD3 antagonist -22.9.
For Cc1cc(C)n2c(Nc3ccccc3C)c(-c3cccs3)nc2n1 the results were D3 ag -8.3 and mIDH1 inhibitor -21.4%.
For CC(C)CN(C[C@@H](OP(=O)(O)O)[C@H](Cc1ccccc1)NC(=O)O[C@H]1CCOC1)S(=O)(=O)c1ccc(N)cc1 the results were D3 ag -0.6.
`O=C(Nc1ccccc1F)c1ccc(O)c2ncccc12` gave B2AR arrestin 10.6%.
`O=C(C[n+]1cccc(CNC(=O)c2ccc(OC(F)F)cc2)c1)Nc1cc(C(F)(F)F)ccc1Cl` gave Integrin act MD -8.3%, B2AR arrestin -0.3%, D3 ag -24.0, mIDH1 inhibitor -1.5% and DRD3 antagonist -63.9*.
For Cc1ccc(S(=O)(=O)N(CC(=O)NCc2cccs2)c2ccccc2)cc1 the results were Integrin act MD 5.9%, B2AR arrestin 0.3%, D3 ag -30.2, mIDH1 inhibitor -3.6% and DRD3 antagonist -66.1*.
`O=c1[nH]ncc2c3ccccc3n(Cc3ccccc3)c12` gave Integrin act MD -33.9%, B2AR arrestin -0.8%, D3 ag 0.0, mIDH1 inhibitor -1.0% and DRD3 antagonist -6.4.
Screening COc1ccc(Cl)cc1NC(=S)NCCC(c1ccccc1)c1ccccc1 returned Integrin act MD -42.5%, B2AR arrestin 0.4%, D3 ag -21.2, mIDH1 inhibitor 3.0% and DRD3 antagonist -64.6*.
`O=[N+]([O-])c1cccc(/C=N/n2cnnc2)c1` gave Integrin act MD 0.7%, B2AR arrestin 0.4%, D3 ag 9.9, mIDH1 inhibitor -5.0% and DRD3 antagonist 1.4.
Cc1cc(C)c2oc(-c3cccc(NC(=O)c4ccc(F)cc4)c3)nc2c1 was read as Integrin act MD 22.0%, B2AR arrestin -0.2%, D3 ag -5.3, mIDH1 inhibitor 0.1% and DRD3 antagonist 0.0.
For CCN1CCCC1CNC(=O)c1cc([N+](=O)[O-])c(N(C)C)cc1OC (configuration not stated) the results were Integrin act MD 4.4%, B2AR arrestin 0.4%, D3 ag -27.7, mIDH1 inhibitor -5.7% and DRD3 antagonist -103.0*.
Cc1ccc(C(=O)Cn2nnc(-c3ccccc3-n3cnnn3)n2)cc1 was read as Integrin act MD -9.6%, B2AR arrestin 0.3%, D3 ag 8.7, mIDH1 inhibitor 2.0% and DRD3 antagonist 10.7.
For O=C(CSc1nc2ccccc2[nH]1)c1c[nH]c2ccccc12 the results were Integrin act MD 39.8%, B2AR arrestin -0.3%, D3 ag -10.8, mIDH1 inhibitor -7.7% and DRD3 antagonist -56.3*.
`Cc1ccc(CNC(=O)C2CCN(S(=O)(=O)N3CCOCC3)CC2)cc1` gave Integrin act MD -1.9%, B2AR arrestin 0.1%, D3 ag 40.3*, mIDH1 inhibitor 0.8% and DRD3 antagonist 6.9.
Screening CCOc1cc(C(=O)N/N=C/c2ccoc2)cc(OCC)c1OCC returned Integrin act MD 29.9%, B2AR arrestin 0.0%, D3 ag -15.6, mIDH1 inhibitor -6.2% and DRD3 antagonist -70.4*.
